Rows were chosen to be rich in hits. Some 4.8% of all compounds tested hit in one or more screens of this group.
DAX1 inh-1 – inhibitors of human orphan nuclear receptor DAX1 (NR0B1) | hit rate 0.99% among 340,000 | AID 504766 | HEK293 Gal4-DAX1 luciferase reporter, luminescence | inhibition, % at 6.75 µM | P51843;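 active = inhibition above the mean over all tested compounds plus 3 SD, cut at about 4.2% in these data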;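 note: inhibition shows as a rise in luminescence from relieved DAX1 repression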
Target sequence (P51843 207-470 limits assumed): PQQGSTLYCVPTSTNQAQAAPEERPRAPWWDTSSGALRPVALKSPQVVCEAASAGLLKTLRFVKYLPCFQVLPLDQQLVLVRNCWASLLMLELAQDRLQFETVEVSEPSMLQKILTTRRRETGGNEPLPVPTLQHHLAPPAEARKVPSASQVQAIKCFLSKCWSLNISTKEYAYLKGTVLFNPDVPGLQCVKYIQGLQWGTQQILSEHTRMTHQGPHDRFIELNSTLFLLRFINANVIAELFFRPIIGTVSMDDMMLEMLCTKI
SMARCA2 activ – increases SMARCA2 function in MMTV reporter cells. activation, % at 9.1 µM. hit rate 1% among 370,000. AID 652017. MG213 cells, MMTV-luciferase reporter, dexamethasone, overnight; in the data active = activation above about 7.8%
hcDAF-12 act – activates DAF-12 receptor from parasite H. contortus. HEK293 hcDAF-12 lit1-tk-luc reporter, luminescence; 0% DMSO, 100% Δ7-dafachronic acid. hit rate 1.4% among 370,000. activation, % at 6.8 µM. AID 652067;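 active = activation above the mean of all tested compounds plus 3 SD, cut at about 5.5% in these data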
hgDAF-12 ag – hgDAF-12 agonism, primary luciferase screen; HEK293 GAL4-hgDAF12 UAS-luciferase reporter, agonist luminescence; normalized to butyrate control; activation, % at 6.8 µM; hit rate 1.8% among 370,000; AID 687014;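 active = activation above a cutoff set at the mean of all screened compounds plus 3 SD, cut at about 10% in these data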
DAX1 inh-2 – blocks DAX1 repression of SF-1 activated StAR promoter; HEK293T StAR-luciferase reporter, SF-1/DAX-1 repression relief; inhibition, % at 6.8 µM; hit rate 1.1% among 370,000; AID 652010;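 active = inhibition above the mean over all tested compounds plus 3 SD, cut at about 3.6% in these data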;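 note: higher inhibition means more luminescence from relief of DAX-1 repression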
ssDAF12 agonist – activates DAF-12 receptor from parasite S. stercoralis. hit rate 1% among 370,000. HEK293 ssDAF-12/GRIP1 lit1-tk-luc reporter, luminescence; % of 3 µM dafachronic acid response. activation, % at 6.8 µM. AID 652126;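 active = activation above the mean over all tested compounds plus 3 SD, cut at about 0.9% in these data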
LXRb hcDAF ctr – LXR-beta agonism as hcDAF-12 counter-screen. shares compounds with hcDAF-12 act. HEK293 Gal4-LXR tk-luc reporter, luminescence, 24 h; normalized: DMSO 0%, positive control 100%. activation, % at 6.8 µM. 3,400 tested, under 10 active. AID 743027;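 active = mean percent activation of the reporter above a cutoff set as the average over tested compounds plus their standard deviation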
Target sequence (P55055 whole entry, looked up, the tested form may be a part): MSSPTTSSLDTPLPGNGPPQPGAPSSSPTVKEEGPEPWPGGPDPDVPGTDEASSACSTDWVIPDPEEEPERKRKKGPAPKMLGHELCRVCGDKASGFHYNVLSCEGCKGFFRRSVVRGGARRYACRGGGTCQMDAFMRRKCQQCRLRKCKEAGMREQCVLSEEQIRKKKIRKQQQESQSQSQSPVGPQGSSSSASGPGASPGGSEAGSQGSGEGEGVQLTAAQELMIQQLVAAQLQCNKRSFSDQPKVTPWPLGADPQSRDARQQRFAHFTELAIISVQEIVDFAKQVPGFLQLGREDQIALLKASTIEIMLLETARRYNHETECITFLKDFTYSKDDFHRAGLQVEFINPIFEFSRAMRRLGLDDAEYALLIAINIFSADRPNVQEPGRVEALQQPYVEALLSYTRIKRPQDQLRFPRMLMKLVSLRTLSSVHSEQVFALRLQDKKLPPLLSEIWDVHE
hcDAF12 conf – confirmation of H. contortus DAF-12 agonists; shares compounds with hcDAF-12 act; HEK293 hcDAF-12 lit1-tk-luc reporter, luminescence; % of Δ7-dafachronic acid response; activation, % at 6.8 µM; hit rate 61% among 3,400;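 active = mean activation across triplicate tests above the threshold derived from the earlier primary screen, cut at about 5.5% in these data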
Of the large screens only hits and unclear results are named; the others gave an inactive call (follow-up assays come after a bar, where shown).

COc1ccc(NC(=O)Nc2nc3ccccc3s2)cc1	hcDAF-12 act 7.1, hgDAF-12 ag 11 | LXRb hcDAF ctr inactive | hcDAF12 conf inactive
O=C(Nc1nc2ccccc2s1)c1cnccn1	hcDAF-12 act 7.5, hgDAF-12 ag 13, DAX1 inh-2 4.0 | LXRb hcDAF ctr inactive | hcDAF12 conf 6.6
CCn1c(=O)c(C(=O)Nc2ccc(C)cc2)c(O)c2ccccc21	hcDAF-12 act 8.7 | LXRb hcDAF ctr inactive | hcDAF12 conf inactive
O=c1cc[nH]c2c(Cl)cccc12	hcDAF-12 act 7.2 | LXRb hcDAF ctr inactive | hcDAF12 conf 5.7
CCC1=[N+](C)CCn2c(C)ccc21	none
COCCn1c(SCC(=O)Nc2ccc(C(N)=O)cc2)nc2c([nH]c3ccccc32)c1=O	none
O=C(Nc1ccccc1F)c1nc[nH]c1C(=O)NCc1ccccc1	none
CC(=O)Nc1ccc(NC(=O)c2ccccc2F)cc1	none
O=C(O)CSc1ncnc2c1sc1nc(-c3ccccc3)c3c(c12)CCC3	none
COc1cccc2cc(C(=O)N3CCCCC3C)c(=O)oc12 (stereo not given)	none
O=C(Nc1ccc(Cl)cc1)Nc1nnc(SCc2ccccc2)s1	none
CC(C)CCNC(=O)C(=O)NCCC1=CCCCC1	hcDAF-12 act 6.7 | LXRb hcDAF ctr inactive | hcDAF12 conf inactive
Cc1cccc(NC(=S)NC(=O)C2CC2)c1	none (no result: SMARCA2 activ, hcDAF-12 act, hgDAF-12 ag, DAX1 inh-2, ssDAF12 agonist)
Cc1ccc(C)c(S(=O)(=O)Nc2ccc(O)c3ccccc23)c1	hcDAF-12 act 8.0 | LXRb hcDAF ctr inactive | hcDAF12 conf inactive
CSc1nnc(-c2cc3c(s2)-c2ccccc2CC3)o1	hcDAF-12 act 9.8, hgDAF-12 ag 10.7, ssDAF12 agonist 2.6 | LXRb hcDAF ctr inactive | hcDAF12 conf 10.7
CN(C)/C=C(/C(=O)c1ccccc1Cl)S(=O)(=O)c1ccccc1	none
Cc1cc(-c2ccc(Cl)cc2)c(C#N)c(N)n1	hcDAF-12 act 6.7 | LXRb hcDAF ctr inactive | hcDAF12 conf inactive
CCN(CC)CCn1c(=O)n(-c2ccc(Cl)cc2)c(=O)c2c3c(sc21)CN(C)CC3	none
CN(C)c1ccc(/C=N/Nc2nc3ccccc3o2)cc1	hcDAF-12 act 7.7 | LXRb hcDAF ctr inactive | hcDAF12 conf inactive
O=C(CN1C(=O)CSCC1=O)Nc1ccc2c(c1)OCO2	none
CCOC(=O)Nc1sc2c(c1C(N)=O)CCC(C)C2 (stereo not given)	none
COc1ccc(-c2nc3ccccc3c(=O)n2CCOc2ccccc2C)cc1	DAX1 inh-1 6.9, hcDAF-12 act 6.6 | LXRb hcDAF ctr inactive | hcDAF12 conf inactive
CC(=O)NC1CC2CCCC(C1)N2C(=O)Nc1ccccc1C (stereo not given)	none
COc1ccccc1N1C(=O)CC(N(O)c2ccccc2)C1=O (stereo not given)	hcDAF-12 act 6.7 | LXRb hcDAF ctr inactive | hcDAF12 conf inactive
CC(=O)c1ccc(N(C(=O)Cn2nnc(-c3ccccc3)n2)C(C(=O)NC2CCCCC2)c2ccccn2)cc1 (stereo not given)	none
O=C(Nc1nccs1)c1cccnc1	none
O=C(NCCN1CCOCC1)NC1(C(F)(F)F)Oc2ccccc2O1	none
O=C(Nc1ccc(Br)cn1)c1ccc2nccnc2c1	none
O=C(NC(=S)Nc1ccc(Cl)cc1)c1ccccc1	hcDAF-12 act 8.0, hgDAF-12 ag 13 | LXRb hcDAF ctr inactive | hcDAF12 conf inactive
COc1cccc(CNC(=O)CNC(=O)c2cccs2)c1	none
O=C(CSc1nc2cc(Cl)ccc2s1)c1ccco1	hcDAF-12 act 9.7 | LXRb hcDAF ctr inactive | hcDAF12 conf inactive
CCN1CCc2nc(NC(=O)c3ccccc3)sc2C1	hcDAF-12 act 8.9, DAX1 inh-2 4.0 | LXRb hcDAF ctr inactive | hcDAF12 conf 6.8
Cc1ccc(OC(C)C(=O)N2CCc3ccccc32)cc1 (stereo not given)	hcDAF-12 act 9.4 | LXRb hcDAF ctr inactive | hcDAF12 conf inactive
CCCOc1ccc(CN(CCO)CCO)cc1[N+](=O)[O-]	hcDAF-12 act 7.3 | LXRb hcDAF ctr inactive | hcDAF12 conf inactive
C/C(=N\Nc1nc2ccccc2[nH]1)c1ccc2c(c1)OCO2	none
Cc1ccc2nc(NCCc3ccc(Cl)cc3)c3nncn3c2c1	none
CCOC(=O)C1(C)CCCCN1C(=O)c1cccs1 (stereo not given)	none (no result: DAX1 inh-1)
COc1ccccc1NC(=O)C/C(C)=N/NC(=O)C12CC3CC(CC(C3)C1)C2	none
Cn1c(=O)[nH]c(=O)c2c1nc(SCC(O)CO)n2Cc1ccccc1Cl (stereo not given)	none
COC(=O)c1cccc(C(=O)Nc2ccc(C)cc2)n1	hcDAF-12 act 7.1, ssDAF12 agonist 1.0 | LXRb hcDAF ctr inactive | hcDAF12 conf 7.5
S=C(NCCN1CCOCC1)Nc1ccc(Br)cc1	hcDAF-12 act 6.9 | LXRb hcDAF ctr inactive | hcDAF12 conf inactive
Cc1onc(-c2ccccc2Cl)c1-c1nc(-c2ccncc2)no1	none
COC(=O)c1cn(-c2nc3ccccc3s2)nn1	hcDAF-12 act 7.8 (no result: DAX1 inh-1) | LXRb hcDAF ctr inactive | hcDAF12 conf inactive
O=C(/C=C\c1ccccc1OC(=O)c1ccccc1F)c1cc2ccccc2o1	DAX1 inh-1 5.3, hcDAF-12 act 7.3 | LXRb hcDAF ctr inactive | hcDAF12 conf 5.9
CCOC(=O)c1cn[nH]c1NC(=S)Nc1ccc(Cl)cc1	hcDAF-12 act 7.9 (no result: DAX1 inh-1) | LXRb hcDAF ctr inactive | hcDAF12 conf 10
CCC1CCCCN1CCCNC(=O)c1ccc2c(c1)NC(=O)CN2C (stereo not given)	hcDAF-12 act 8.8 | LXRb hcDAF ctr inactive | hcDAF12 conf inactive
Nc1cccc(CCc2nc3cc4ccccc4cc3[nH]2)c1	hcDAF-12 act 12, hgDAF-12 ag 12 | LXRb hcDAF ctr inactive | hcDAF12 conf 8.7
Oc1oc(-c2ccccc2)nc1C=Nc1cccc2ccccc12	hcDAF-12 act 11.5 | LXRb hcDAF ctr inactive | hcDAF12 conf inactive
CC(=O)N1C(=O)/C(=C2\SC(=S)N(c3c(C)n(C)n(-c4ccccc4)c3=O)C2=O)c2ccccc21	hcDAF-12 act 9.3, ssDAF12 agonist 1.2 | LXRb hcDAF ctr inactive | hcDAF12 conf inactive
COc1ccc(-c2nc3ccc(C)cn3c2Cc2ccccc2C(F)(F)F)cc1OC	none (no result: DAX1 inh-1)
COCCNC(=S)N1CCC(NC(=O)c2ccco2)CC1	none
Nc1c2c(nc3sc4c(c13)CCCC4)-c1ccccc1CC2	hcDAF-12 act 7.6, ssDAF12 agonist 1.1 | LXRb hcDAF ctr inactive | hcDAF12 conf 11
COc1ccc(OCC(=O)NS(=O)(=O)c2ccccc2)cc1	none
CCN(CC)CCCOc1nc(C)nc2c1oc1ccccc12	none
Nc1c(Cl)c(Cl)nc(C(=O)OCC(=O)N2CCCC2=O)c1Cl	none

Source: PubChem (The Scripps Research Institute Molecular Screening Center)
